# Several values for one entry are separate records, joined by “and”; a condition that tells them apart may be missing. Identical values can stand only once. About 83,000 compounds went through this panel and 20% of them were active in at least one assay; those are over-represented in the sample as a whole.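 Note: values are percent growth. 100 is the growth of untreated cells, values between 100 and 0 indicate rising inhibition; between -100 and 0 indicates cell death.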 Activity calls are given as the source filed them. How the source made its calls: active means growth percent below 10; inactive means the rest.
# Assays:
# Assay in all cases: NCI-60 one-dose screen, 48 h (100 = growth as untreated, 0 = no growth, -100 = all killed)
# Details in all cases: 10 µM unless noted
# HCT-15 colon = test system: HCT-15 colon
# HT29 colon = test system: HT29 colon
# SNB-75 CNS = test system: SNB-75 CNS
# SNB-19 CNS = test system: SNB-19 CNS
# U251 CNS = test system: U251 CNS
# PC-3 prostate = test system: PC-3 prostate
# SK-MEL-5 melanoma = test system: SK-MEL-5 melanoma
# UACC-62 melanoma = test system: UACC-62 melanoma
# LOX IMVI melanoma = test system: LOX IMVI melanoma
# SK-MEL-28 melanoma = test system: SK-MEL-28 melanoma
# SK-MEL-2 melanoma = test system: SK-MEL-2 melanoma
# EKVX NSCLC = test system: EKVX NSCLC
# SN12C renal = test system: SN12C renal
# UO-31 renal = test system: UO-31 renal
# TK-10 renal = test system: TK-10 renal
# ACHN renal = test system: ACHN renal
# CAKI-1 renal = test system: CAKI-1 renal
# A498 renal = test system: A498 renal
# CCRF-CEM leukemia = test system: CCRF-CEM leukemia
# MOLT-4 leukemia = test system: MOLT-4 leukemia
SMILES,growth (HCT-15 colon),growth (HT29 colon),growth (SNB-75 CNS),growth (SNB-19 CNS),growth (U251 CNS),growth (PC-3 prostate),growth (SK-MEL-5 melanoma),growth (UACC-62 melanoma),growth (LOX IMVI melanoma),growth (SK-MEL-28 melanoma),growth (SK-MEL-2 melanoma),growth (EKVX NSCLC),growth (SN12C renal),growth (UO-31 renal),growth (TK-10 renal),growth (ACHN renal),growth (CAKI-1 renal),growth (A498 renal),growth (CCRF-CEM leukemia),growth (MOLT-4 leukemia)
O=C1CCCCN1CCCCC#Cc1cccc(C#Cc2cccnc2)c1,44.7% (inactive),86.5% (inactive),79.5% (inactive),78.3% (inactive),72.4% (inactive),61.5% (inactive),62.6% (inactive),36.3% (inactive),95.8% (inactive),107% (inactive),96.4% (inactive),93.9% (inactive),90.3% (inactive),59.1% (inactive),229% (inactive),101% (inactive),84.4% (inactive),84.3% (inactive),-23% (active),-49.9% (active)
Nc1n[nH]c2cccc(C#Cc3cccc(NC(=O)c4ccc(N5CCOCC5)c(C(F)(F)F)c4)c3)c12,8.44% (active),3.29% (active),-25.6% (active),26.1% (inactive),16.6% (inactive),1.76% (active),23.4% (inactive),-5.9% (active),-96.9% (active),8.55% (active),-7.56% (active),18.4% (inactive),9.03% (active),-31.7% (active),16.5% (inactive),-0.609% (active),9.52% (active),-34.3% (active),10.5% (inactive),7.67% (active)
COC(=O)[C@H]1Cc2c([nH]c3ccccc23)[C@@H](c2cccs2)N1,102% (inactive),97.1% (inactive),83.8% (inactive),98.2% (inactive),97.7% (inactive),100% (inactive),100% (inactive),89.5% (inactive),104% (inactive),107% (inactive),97.2% (inactive),96.3% (inactive),102% (inactive),93% (inactive),86.7% (inactive),111% (inactive),89.8% (inactive),93.2% (inactive),101% (inactive),103% (inactive)
NCCOCCOc1ccccc1,104% (inactive),97.6% (inactive),106% (inactive),106% (inactive),96.1% (inactive),90.5% (inactive),114% (inactive),102% (inactive),102% (inactive),107% (inactive),101% (inactive),106% (inactive),103% (inactive),86.8% (inactive),90.9% (inactive),106% (inactive),88.3% (inactive),97.3% (inactive),91.9% (inactive),101% (inactive)
O=[N+]([O-])c1ccc2[nH]c3nccc(NCc4cccc(Cl)c4)c3c2c1,83.2% (inactive),76.3% (inactive),7.78% (active),53.3% (inactive),43.1% (inactive),67.5% (inactive),83.7% (inactive),82.2% (inactive),81.4% (inactive),101% (inactive),93% (inactive),50.8% (inactive),86.5% (inactive),87.2% (inactive),72.8% (inactive),68.2% (inactive),60.2% (inactive),71.4% (inactive),79.6% (inactive),75.9% (inactive)
COc1c(NC=O)c2c(c([N+](=O)[O-])c1OC)C(=O)OC2,115% (inactive) and 90.4% (inactive),102% (inactive) and 112% (inactive),89.1% (inactive) and 62.6% (inactive),102% (inactive) and 99.5% (inactive),99.9% (inactive) and 101% (inactive),90.7% (inactive) and 102% (inactive),112% (inactive) and 95.4% (inactive),104% (inactive) and 93.7% (inactive),103% (inactive),111% (inactive) and 103% (inactive),107% (inactive) and 120% (inactive),110% (inactive) and 85.7% (inactive),92.1% (inactive) and 94.8% (inactive),80.2% (inactive),114% (inactive) and 111% (inactive),130% (inactive) and 112% (inactive),105% (inactive) and 89.1% (inactive),111% (inactive),91.5% (inactive) and 3.53% (active),67.9% (inactive) and 115% (inactive)
C=C1C(=O)O[C@@H]2[C@H]3[C@H](COC(C)=O)[C@@H](OC(C)=O)C[C@H]3C(=C)[C@@H](O)C[C@@H]12,91.5% (inactive),89.6% (inactive),74.8% (inactive),93.7% (inactive),89.9% (inactive),88.9% (inactive),89.2% (inactive),85% (inactive),93% (inactive),106% (inactive),88% (inactive),110% (inactive),92.9% (inactive),87.9% (inactive),82.4% (inactive),85.9% (inactive),87.8% (inactive),121% (inactive),61.8% (inactive),89.8% (inactive)
CCOC(=O)c1cc2c(n1Cc1cc(OC)cc(OC)c1Br)-c1nc(NC(C)=O)sc1CCC2,83% (inactive),63.3% (inactive),65.7% (inactive),83.9% (inactive),63.3% (inactive),22.1% (inactive),82.1% (inactive),67.3% (inactive),80.3% (inactive),98.6% (inactive),82.6% (inactive),58.6% (inactive),77.5% (inactive),51.8% (inactive),94.4% (inactive),91.2% (inactive),67.3% (inactive),55.8% (inactive),56.3% (inactive),46.7% (inactive)
CN(Cc1ccccc1)c1nc(Cl)c(C2CC(c3ccc4c(c3)OCO4)=NN2c2cc(Cl)cc(Cl)c2)s1 (stereo not given),98.7% (inactive),97.8% (inactive),78.5% (inactive),106% (inactive),98.1% (inactive),93.5% (inactive),97.4% (inactive),96.6% (inactive),96.6% (inactive),99% (inactive),101% (inactive),95.1% (inactive),99.1% (inactive),87.5% (inactive),119% (inactive),97% (inactive),84.3% (inactive),115% (inactive),97.1% (inactive),107% (inactive)
COc1ccc(/C=N/NC(=O)CN2CCN(c3cc4c(cc3F)c(=O)c(C(=O)O)cn4C3CC3)CC2)cc1O,109% (inactive),96.1% (inactive),106% (inactive),94.4% (inactive),95.3% (inactive),93% (inactive),89.8% (inactive),97.6% (inactive),97.9% (inactive),109% (inactive),94.1% (inactive),112% (inactive),99.1% (inactive),94.6% (inactive),89.6% (inactive),106% (inactive),111% (inactive),104% (inactive),92.7% (inactive),82.7% (inactive)
Cc1c(O)c(O)cc2c3c(oc12)CC(c1ccc2c(c1)OCO2)CC3=O (stereo not given),64.5% (inactive),94.3% (inactive),87.8% (inactive),101% (inactive),100% (inactive),81.1% (inactive),82.1% (inactive),53.4% (inactive),59.7% (inactive),105% (inactive),83.8% (inactive),79% (inactive),94.9% (inactive),56% (inactive),115% (inactive),75.9% (inactive),98.6% (inactive),102% (inactive),69.3% (inactive),84.4% (inactive)
Clc1ccc2c(c1)N(c1ncnc3ccc(-c4cnc5[nH]ccc5c4)cc13)CC2,14.4% (inactive),3.75% (active),3.69% (active),38.3% (inactive),41.3% (inactive),28.2% (inactive),32.7% (inactive),29.3% (inactive),13.4% (inactive),36% (inactive),28.3% (inactive),26.6% (inactive),26.7% (inactive),21% (inactive),26.2% (inactive),28.4% (inactive),31.4% (inactive),8.49% (active),21.1% (inactive),-6.69% (active)
N=c1ccccn1CCO,87% (inactive),97.3% (inactive),113% (inactive),93.5% (inactive),109% (inactive),92.7% (inactive),104% (inactive),98.1% (inactive),104% (inactive),108% (inactive),104% (inactive),121% (inactive),98.1% (inactive),85.4% (inactive),109% (inactive),102% (inactive),106% (inactive),89.9% (inactive),102% (inactive),93.4% (inactive)
CCCCn1c(C(=O)c2c[nH]c3ccccc23)n[nH]c1=S,99% (inactive),99.8% (inactive),81.2% (inactive),100% (inactive),100% (inactive),93.8% (inactive),99.9% (inactive),81.7% (inactive),96.4% (inactive),117% (inactive),91.9% (inactive),90.3% (inactive),90% (inactive),90.1% (inactive),132% (inactive),102% (inactive),79.3% (inactive),92.1% (inactive),91.3% (inactive),103% (inactive)
OCCN1CCN(c2cc(-c3cccc(OC(F)(F)F)c3)nc3ccc(N4CCCC4)cc23)CC1,10.9% (inactive),5.34% (active),53.5% (inactive),74.1% (inactive),29.3% (inactive),25.9% (inactive),46.7% (inactive),59.6% (inactive),9.02% (active),71.1% (inactive),93.3% (inactive),75.9% (inactive),59.5% (inactive),37.1% (inactive),69.3% (inactive),44.7% (inactive),40.5% (inactive),68.3% (inactive),40% (inactive),11.2% (inactive)

# Reference: PubChem BioAssay (NCI)
